C diff growth = C. difficile growth inhibitors, primary screen, HTS. growth activity, negative = inhibition, % at 16 µg/mL (by protocol). Clostridium difficile clinical isolate growth, OD600, 24 h; hits give low values. 86,000 tested, 0.25% active;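 active = mean growth activity at or below -80% and every replicate also at or below -80%; inconclusive = mean at or below -80% but some replicate above -80%; inactive = mean growth activity above -80%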;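 also: 0% = DMSO wells and -100% = levofloxacin 16 µg/mL wells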
Pf Dd2 inh = P. falciparum Dd2 growth inhibitors, primary screen, SYBR Green fluorescence, single dose replicates. 72 h; hits give low values. 94,000 tested, 2.3% active. activity change, % at 10 µM; in the data active = activity change below about -80%; inconclusive = no clear call, values can overlap the other calls
T cruzi growth-1 = T. cruzi intracellular proliferation inhibitors, primary screen, cell-based, beta-gal Tulahuen parasites, NIH3T3 host, luminescence; 77,000 tested, 5.9% active; T. cruzi beta-gal in NIH3T3, GalScreen luminescence, 90 h; AID 624255, 2012; inhibition, % at 8.34 µM;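 active = mean inhibition above about 93%, with at least 55% of replicates each passing it, limit read from the data, passing the limit was not always enough; inconclusive = only one of those two conditions holds; inactive = neither condition holds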
T cruzi growth-2 = T. cruzi intracellular proliferation inhibitors, confirmation, cell-based, NIH3T3 host, beta-gal parasite, luminescence, cherry-pick. inhibition, % at 8.35 µM. T. cruzi beta-gal in NIH3T3, GalScreen luminescence, 90 h. 5,600 tested, 72% active. shares compounds with T cruzi growth-1;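 active = mean replicate inhibition above about 95% and at least 55% of replicates individually reaching it, limit read from the data; inconclusive = only one of the two criteria is met; inactive = neither criterion is met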
T cruzi growth-3 = inhibitors of intracellular T. cruzi replication, confirmation, NIH3T3 host cells, beta-gal parasites, cherry-pick, set 2. inhibition, % at 2.09 µM. T. cruzi beta-gal in NIH3T3, GalScreen luminescence, 90 h. 5,600 tested, 21% active. shares compounds with T cruzi growth-1;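 active = mean inhibition above about 95%, with at least 55% of replicates also reaching it, limit read from the data; inconclusive = meets just one of the two conditions; inactive = meets neither condition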;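 also: plate controls were neutral control median for no effect and positive control median for full effect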
3T3 cytotox = cytotoxicity in mouse NIH/3T3 fibroblasts, confirmation, cytotoxicity control for T. cruzi proliferation inhibitor project, cell-based, cherry-pick, single point; shares compounds with T cruzi growth-1; NIH/3T3 viability, CellTiter-Glo ATP luminescence, 90 h; cytotoxicity (signal decrease), % at 8.35 µM; 5,600 tested, 14% active;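 active = mean signal decrease across replicates above about 35% based on untreated-well scatter, with enough replicates individually passing, limit read from the data; inconclusive = no rule stated though some were filed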;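 also: 0% = median of neutral control wells and 100% = median of positive control wells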
NIH3T3 tox 2 = NIH/3T3 fibroblast cytotoxicity, confirmation, cytotoxicity control, cell-based, cherry-pick, single point, set 2. shares compounds with T cruzi growth-1. NIH/3T3 viability, CellTiter-Glo ATP luminescence, 90 h. inhibition, % at 24.9 µM. 5,600 tested, 56% active;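 active = mean loss of cell viability signal at or above a set limit, and enough replicates individually reaching it; inconclusive = meets only the mean limit or only the replicate share; inactive = meets neither condition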;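 also: 0% = median of neutral control wells and 100% = median of positive control wells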
Numbers without * were called inactive; ? = inconclusive; . = no result given. The list is not random: actives were taken first. Their share in the collection is about 6.7%.

SMILES	C diff growth	Pf Dd2 inh	T cruzi growth-1	T cruzi growth-2	T cruzi growth-3	3T3 cytotox	NIH3T3 tox 2
C[C@@H]1CCCCO[C@H](CN(C)C(=O)Nc2ccccc2)[C@@H](C)CN([C@H](C)CO)C(=O)c2cc(NC(=O)c3ccncc3)ccc2O1	0	-11	18	.	.	.	.
CNC[C@@H]1Oc2ccc(NS(=O)(=O)c3c(C)noc3C)cc2CC(=O)N([C@@H](C)CO)C[C@H]1C	-3	28	4	.	.	.	.
COc1ccc(C#Cc2ccc([C@H]3[C@@H](CO)N4CCCCN(C(=O)c5ccncc5)C[C@@H]34)cc2)cc1	-20	6	116*	104*	64	23	26
CNC[C@@H]1[C@H](c2ccccc2)[C@H](CO)N1C(=O)Nc1cccc(OC)c1	-4	7	44	.	.	.	.
O=C(Nc1ccc(C(F)(F)F)cc1)Nc1ccc2c(c1)[C@@H]1C[C@@H](CC(=O)N3CCc4ccccc4C3)O[C@@H](CO)[C@@H]1O2	11	-52	77	.	.	.	.
COc1cccc(C#Cc2cnc3c(c2)C(=O)N([C@H](C)CO)C[C@@H](C)[C@@H](CN(C)C(=O)C2CCCCC2)O3)c1	-6	-62	90	.	.	.	.
CC(=O)N1[C@@H](CO)[C@@H](c2ccccc2)[C@@H]1CN(CC1CCC1)C(=O)CN(C)C	5	-6	98*	30	-18	8	22
C[C@H]1CN([C@@H](C)CO)C(=O)CCCn2cc(nn2)CO[C@@H]1CN(C)C(=O)C1CC1	-3	3	4	.	.	.	.
Cc1noc(C)c1NC(=O)Nc1ccc2c(c1)C(=O)N([C@@H](C)CO)C[C@@H](C)[C@@H](CN(C)C(=O)Nc1ccc3c(c1)OCO3)OCCCC[C@@H](C)O2	2	-4	-22	.	.	.	.
COc1ccc(S(=O)(=O)Nc2ccc3c(c2)C(=O)N([C@H](C)CO)C[C@H](C)[C@H](CN(C)Cc2ccncc2)OCCCC[C@@H](C)O3)cc1	-2	16	94	.	.	.	.
CN1C(=O)c2cc(NC(=O)c3ccc(F)c(F)c3)ccc2OC[C@H]2O[C@@H](CC(=O)N[C@@H]3CCN(Cc4ccccc4)C3)CC[C@H]21	4	.	110*	116*	86	1	27*
Cc1ccc(S(=O)(=O)Nc2ccc3c(c2)C(=O)N([C@@H](C)CO)C[C@H](C)[C@H](CN(C)S(=O)(=O)c2ccccc2)OCCCC[C@@H](C)O3)cc1	-4	-52	105*	106*	94	11	53*
Cc1ccc(S(=O)(=O)N(C)C[C@H]2Oc3cc(Br)ccc3S(=O)(=O)N([C@@H](C)CO)C[C@H]2C)cc1	4	10	.	.	.	.	.
Cc1noc(C)c1NC(=O)Nc1ccc2c(c1)C(=O)N([C@H](C)CO)C[C@@H](C)[C@@H](CN(C)S(=O)(=O)c1ccc(F)cc1)OCCCC[C@H](C)O2	2	-46	4	.	.	.	.
O=C(C[C@H]1CC[C@@H]2[C@H](COC[C@H](O)CN2S(=O)(=O)c2ccccc2)O1)Nc1ccc(-c2ccccc2)cc1	.	-20	88	.	.	.	.
O=C(c1cnccn1)N1CC(=O)N2[C@H](CO)[C@@H](c3ccc(C#CCc4ccccc4)cc3)[C@@H]2C1	-13	-72	.	.	.	.	.
CCS(=O)(=O)N1CCC2(CC1)CN(S(=O)(=O)c1cccc(OC)c1)[C@@H](CO)c1[nH]c3cc(OC)ccc3c12	3	?	.	.	.	.	.
C[C@H]1CN([C@@H](C)CO)S(=O)(=O)c2ccc(C3=CCCC3)cc2O[C@H]1CN(C)CC1CCOCC1	1	-2	.	.	.	.	.
COc1ccccc1NC(=O)N1CCCCN2[C@H](C1)[C@H](c1ccc(-c3ccc(C)cc3)cc1)[C@@H]2CO	2	-48	113*	111*	73	16	28*
C[C@H](CO)N1C[C@H](C)[C@@H](CN(C)C(=O)C2CCC2)Oc2cc(C#Cc3ccncc3)ccc2S1(=O)=O	2	-13	-76	.	.	.	.
O=C(C[C@@H]1CC[C@H]2[C@@H](COC[C@H](O)CN2C(=O)c2ccncc2)O1)NCc1cccc(F)c1	0	.	-32	.	.	.	.
CCS(=O)(=O)N1CCCCN2[C@H](C1)[C@H](c1ccc(-c3ccccc3)cc1)[C@@H]2CO	-3	3	20	.	.	.	.
O=C(C[C@H]1CC[C@@H]2[C@H](COC[C@@H](O)CN2S(=O)(=O)c2ccc(Cl)cc2)O1)NCc1ccc(Cl)c(Cl)c1	.	-10	97*	104*	24	9	62*
N#C[C@@H]1[C@@H](c2ccc(-c3cncnc3)cc2)[C@H](CO)N1C(=O)C1CCOCC1	-14	26	100*	10	9	-10	1
C[C@@H]1CN([C@H](C)CO)C(=O)c2cc(/C=C/c3ccccc3)cnc2O[C@H]1CN(C)C(=O)Nc1ccccc1F	-11	-67	124*	109*	104*	10	?
SMILES	C diff growth	Pf Dd2 inh	T cruzi growth-1	T cruzi growth-2	T cruzi growth-3	3T3 cytotox	NIH3T3 tox 2
CC(C)CC#Cc1ccc2c(c1)O[C@@H](CN(C)S(=O)(=O)c1cccc(F)c1)[C@H](C)CN([C@H](C)CO)S2(=O)=O	8	-56	121*	103*	87	45*	106*
CCCC#Cc1ccc([C@@H]2[C@H](C#N)N(C(=O)C3CC3)[C@H]2CO)cc1	18	-30	98*	107*	108*	18	7
COc1ccc(S(=O)(=O)N[C@H]2CC[C@@H](CCn3cc(-c4ccccc4F)nn3)O[C@@H]2CO)cc1	-3	-43	-9	.	.	.	.
C[C@@H]1CCCCO[C@H](CN(C)CC2CCCCC2)[C@H](C)CN([C@@H](C)CO)C(=O)c2cc(NC(=O)NC3CCCCC3)ccc2O1	.	-53	35	.	.	.	.
C[C@@H]1CN([C@@H](C)CO)S(=O)(=O)c2ccc(C#CC(C)(C)O)cc2O[C@H]1CN(C)Cc1ccc(-c2ccccc2)cc1	8	-56	118*	91	113*	116*	107*
COc1ccccc1-c1ccc2c(c1)O[C@@H](CN(C)CC1CC1)[C@H](C)CN([C@@H](C)CO)S2(=O)=O	.	-46	73	.	.	.	.
C[C@@H]1CCCCO[C@@H](CN(C)S(=O)(=O)c2cn(C)cn2)[C@H](C)CN([C@@H](C)CO)C(=O)c2cc(NS(=O)(=O)c3cn(C)cn3)ccc2O1	-1	55	-39	.	.	.	.
C/C=C/c1ccc2c(c1)O[C@H](CN(C)CC1CC1)[C@H](C)CN([C@@H](C)CO)S2(=O)=O	4	-27	111	.	.	.	.
C[C@H](CO)N1C[C@H](C)[C@@H](CN(C)C(=O)c2ccc3c(c2)OCO3)Oc2ncc(C3=CCCCC3)cc2C1=O	-5	-66	72	.	.	.	.
C[C@H](CO)N1C[C@H](C)[C@@H](CN(C)Cc2ccncc2)Oc2c(NC(=O)c3ccncc3)cccc2C1=O	-7	18	44	.	.	.	.
Cc1ccc(-c2ccc3c(c2)O[C@H](CN(C)C(=O)Nc2ccccc2)[C@H](C)CN([C@@H](C)CO)S3(=O)=O)cc1	-1	-13	.	.	.	.	.

High-throughput results: PubChem, Broad Institute
